A selection: hits, their analogues and other compounds. The true share with any hit is near 1.1%.
S1P4 antagonist: antagonists of human S1P4 receptor. O95977. S1P4-expressing cells, antagonist mode, reporter read-out. inhibition, % at 4.98 µM. 220,000 compounds, 0.26% hits; in the data active means inhibition above about 29%
Redox H2O2 prof: compounds producing H2O2 with reducing agent – biochemical, NIH compound library profiling, artefact control for MLSCN library redox annotation, primary screen | DTT-dependent redox cycling H2O2, phenol red/HRP absorbance; 100% = 100 µM peroxide control, 0% = buffer | activation, % at 10 µM | 200,000 compounds, 0.03% hits | AID 878;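 active means activation of at least 50% relative to the plate's high and low controls in the primary single-dose screen; inactive means activation below 50%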;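 further: compound incubated with DTT at 0.8 mM final as the reducing agent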
S1P4 ag: human S1P4 receptor agonism; S1P4-expressing cell line, agonist reporter assay; activation, % at 4.98 µM; 220,000 compounds, 0.35% hits; AID 1509; in the data active means activation above about 11%
p97 inhibitor: blocks human p97 ATPase activity. recombinant p97 ATPase, Kinase-Glo ATP luminescence, 3 h. inhibition, % at 8 µM. P55072. 220,000 compounds, 0.42% hits; in the data active means inhibition above about 15%
SUMO HTRF inh: inhibitors of human SUMOylation (UBC9); HTRF SUMOylation assay, SAE1/SAE2 + UBC9, in vitro; P63279; inhibition, % at 35 µM; 290,000 compounds, 0.36% hits; in the data active means inhibition above about 50%, passing the limit was not always enough; inconclusive means no clear call, values can overlap the other calls
S1P3 antag: antagonists of human S1P3 receptor | Q99500 | CHO S1P3 NFAT-BLA reporter, FRET fluorescence, antagonist mode | inhibition, % at 4.98 µM | 170,000 compounds, 0.27% hits;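 active means inhibition above the plate cutoff, the mean inhibition of test wells on that plate plus 3 SD, cut at about 28% in these data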;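 further: cells challenged with S1P at its EC80 of 0.8 µM; blue over green emission ratio from cleaved BLA substrate after 4 h stimulation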
Target sequence (Q99500 whole entry, looked up): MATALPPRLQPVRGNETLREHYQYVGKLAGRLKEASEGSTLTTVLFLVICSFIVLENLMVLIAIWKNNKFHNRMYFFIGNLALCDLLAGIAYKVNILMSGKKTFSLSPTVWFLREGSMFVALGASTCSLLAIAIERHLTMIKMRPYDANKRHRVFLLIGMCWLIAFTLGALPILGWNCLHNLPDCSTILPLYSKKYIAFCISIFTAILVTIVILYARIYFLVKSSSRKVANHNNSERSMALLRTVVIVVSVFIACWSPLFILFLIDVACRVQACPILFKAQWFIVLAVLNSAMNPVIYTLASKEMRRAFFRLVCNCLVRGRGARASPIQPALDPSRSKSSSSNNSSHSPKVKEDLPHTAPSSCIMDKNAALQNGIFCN
p97 inh conf: confirmation of human p97 ATPase inhibitors | recombinant p97 ATPase, Kinase-Glo ATP luminescence | shares compounds with p97 inhibitor | 760 compounds, 44% hits | AID 1517 | inhibition, % at 8 µM;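 active means percent inhibition of p97 ATPase above a set limit, the primary screen's mean plus 3 SD, cut at about 15% in these data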
S1P4 ag conf: confirmation of human S1P4 receptor agonists | 740 compounds, 7% hits | shares compounds with S1P4 ag | S1P4 agonist cell-based reporter assay | AID 1523 | activation, % at 4.98 µM; in the data active means activation above about 12%
S1P1 ag: human S1P1 agonism as S1P4 agonist counter-screen; shares compounds with S1P4 ag; S1P1 agonist cell-based assay, activation; activation, % at 4.98 µM; 740 compounds, 4% hits; in the data active means activation above about 21%
A number is an active result; . = inactive; ? = inconclusive; / = no result given.

SMILES	S1P4 antagonist	Redox H2O2 prof	S1P4 ag	p97 inhibitor	SUMO HTRF inh	S1P3 antag	p97 inh conf	others
C=CCN(c1ccccc1)S(=O)(=O)c1cccc(C(=O)Nc2nc3ccccc3[nH]2)c1	.	.	22	.	.	.	/	S1P4 ag conf=.;S1P1 ag=.
Cc1csc(SCCn2c(N3CCN(c4ccccc4)CC3)nc3c2c(=O)[nH]c(=O)n3C)n1	.	.	.	.	.	.	/
Cc1nc(Nc2cc(F)ccc2C)c2nnn(Cc3ccccc3)c2n1	/	/	/	/	.	/	/
CCn1c(/C=C/N(C(C)=O)c2ccccc2)[n+](CCCS(=O)(=O)[O-])c2cc(Cl)c(Cl)cc21	.	.	.	18	.	.	.
N#CC1=C(N)Oc2cc(Nc3ccccc3)ccc2C1c1ccncc1 (configuration not stated)	.	.	.	20	.	/	33
CCOc1ccccc1OCCCCCc1c(C)n[nH]c1C	.	.	11	.	.	.	/	S1P4 ag conf=11;S1P1 ag=.
COc1ccc(CN2CCN(c3nc4ccccc4s3)CC2)cc1	/	/	/	/	.	/	/
Cc1ccc(NC(=O)c2ccc(OC(=O)CCN3C(=O)c4ccccc4C3=O)cc2)cc1	.	.	11	.	.	/	/	S1P4 ag conf=.;S1P1 ag=.
COc1ccc(CC2(CO)CCN(Cc3cnn(C)c3C)CC2)cc1	.	.	17	.	.	.	/	S1P4 ag conf=.;S1P1 ag=.
O=C(CCN1C(=O)c2ccccc2C1=O)NC1=NCCS1	.	.	25	.	.	.	/	S1P4 ag conf=.;S1P1 ag=.
CCC(=O)Nc1ccc(Br)c(Cl)c1	.	.	.	16	.	.	.
O=C(Nc1ccccc1O)c1cc2cc(Br)ccc2oc1=O	/	/	/	/	.	/	/
O=C(CCl)Nc1cn(-c2ccccc2)nc1-c1ccc(F)cc1	.	.	.	17	.	.	26
O=C(Nc1ccc(N2CCCCC2)cc1)c1ccc([N+](=O)[O-])o1	/	/	/	/	.	/	/
Cc1cc(C(=O)CN2C(=O)NC(C)(CC(C)C)C2=O)c(C)n1-c1ccc2c(c1)OCO2 (configuration not stated)	.	.	13	.	.	.	/	S1P4 ag conf=.;S1P1 ag=.
Cc1nc(SCC(=O)NC2CCCC2)[nH]c(=O)c1Cc1ccccc1	.	.	51	.	.	/	/	S1P4 ag conf=.;S1P1 ag=.
COc1ccc(S(=O)(=O)Nc2cccc(C(C)=O)c2)cc1Br	.	.	.	.	.	.	/
O=C(Cc1ccc(-c2ccccc2)cc1)OCC(=O)N1CCCC1=O	.	.	.	.	.	.	/
CCC1Oc2nc(SC)nnc2-c2ccccc2N1C(=O)c1ccccc1 (configuration not stated)	.	.	.	.	.	.	/
O=C(CSc1ccccc1)NCc1cccnc1	.	.	.	.	.	/	/
CCCCOc1ccc(C(=O)N/C(=C/C=C/c2ccccc2)C(=O)NCCO)cc1	.	.	.	.	.	.	/
CCOc1ccccc1NC(=S)Nc1ccc(S(N)(=O)=O)cc1	.	.	.	.	.	.	/
c1ccc(CN2CCN(c3ncnc4c3[nH]c3ccccc34)CC2)cc1	.	.	.	15	.	/	.
O=C(/C=C/c1ccc(F)cc1)N1CCN(c2ccccn2)CC1	.	.	16	.	.	.	/	S1P4 ag conf=.;S1P1 ag=.
O=C(N[C@@H](Cc1ccccc1)C(=O)OCc1ccccc1)c1nc[nH]c1C(=O)NCc1ccccc1	.	.	20	17	.	.	20	S1P4 ag conf=32;S1P1 ag=.
CCOC(=O)c1[nH]c2ccc(Br)cc2c1NC(=O)CCN1CCC(C(=O)OCC)CC1	.	.	.	18	.	/	16
Cc1ccccc1CN1[C@@H]2c3ccccc3C[C@@H]2OCCS1(=O)=O	/	/	/	/	.	/	/
CC1=NN(c2ccccc2)C(=O)/C1=C/c1cccs1	.	.	.	17	.	.	.
CC1=Nc2ccccc2/C1=C/c1c(N)n2c(S(=O)(=O)CC(C)C)nsc2nc1=O	.	.	20	18	.	.	39	S1P4 ag conf=.;S1P1 ag=.
O=C(NCc1ccc(Cl)cc1)C1CCN(S(=O)(=O)c2cccnc2)CC1	/	/	/	/	.	/	/
